About 3,700 (1%) of roughly 360,000 compounds were called active. Not shown: some 2% with an inconclusive outcome.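 How the source made its calls: active means normalized GFP-positive differentiation at or above the plate's own cutoff, the solvent-only control mean plus 3 SD; inconclusive means no clear call, values can overlap the other calls; inactive means the rest.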 The full list was thinned out, with actives kept by preference.
experiment: induction of myeloid progenitor differentiation, primary screen, cell-based, flow cytometry, MLPCN library (AID 624256); settings: ER-HoxA9 myeloid progenitors, lysozyme-GFP differentiation, at 10 µM; GFP+ MAC1+ double positive: measured here: differentiation confirmed by MAC1 staining, stronger effect = higher value; normalized GFP-positive differentiation: stronger effect = higher value;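 on GFP+ MAC1+ double positive: cells exposed to compound for four days before flow analysis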;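 on normalized GFP-positive differentiation: cells exposed to compound for four days before flow analysis; 0% = DMSO wells and 100% = fulvestrant positive control at 5 µM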

Compound | GFP+ MAC1+ double positive [%] | normalized GFP-positive differentiation | outcome
c1ccc(CC2CCCCN2)cc1 (stereo not given) | 0.1 | – | inactive
CNC(=O)O/N=C(\N)Cc1csc2ccc(Cl)cc12 | 0.2 | – | inactive
COc1ccc(N=Cc2c(O)n(C)c(=O)[nH]c2=O)cc1 | 0.4 | – | inactive
CCOC(=O)[C@]12Cc3cc(OC)ccc3[C@H]1N(C(C)C)C(=O)c1ccccc12 | 1.5 | – | inactive
C[C@H]1CN([C@@H](C)CO)C(=O)CCCn2nncc2CO[C@H]1CN(C)C(=O)Oc1ccccc1 | 0.8 | – | inactive
CC1C2Cn3c(nc4ccccc43)C1N(C)O2 (stereo not given) | 1.5 | – | inactive
OCC#CC[N+]1(CC#Cc2ccccc2)CCCC1 | 1.2 | 7.55% (active) | –
c1ccc2sc(C3CCCNC3)nc2c1 (stereo not given) | 1.2 | – | inactive
Cc1ccccc1NC(=O)COC(=O)c1cc(C)n(C2CC2)c1C | 1.3 | – | inactive
COC(=O)C1=C(c2cc3ccccc3s2)C[C@@H]2CC[C@H]1N2C(=O)NCCO | 4.1 | – | inactive
O=C1NC(=O)N(CCc2ccc(F)cc2)C(=O)/C1=C/C=C/c1ccccc1 | 0.9 | 70.4% (active) | –
CN1CCC[C@@H]1CCO[C@](C)(c1ccccc1)c1ccc(Cl)cc1 | 3.2 | – | inactive
CC(=NCC1CCCO1)c1c(O)n(-c2ccccc2)c(=O)[nH]c1=O (stereo not given) | 0.9 | – | inactive
CC(C)Nc1nc(Cl)nc(NC(C)C)n1 | 0.1 | – | inactive
CC1CC=CCC12C(=O)NC(=S)NC2=O (stereo not given) | 11.7 | 312% (active) | –
